# Only some compounds are listed: those with a hit (about 14% of all), similar ones and a draw of the others.
# MARV entry inh: Marburg virus entry inhibition. Marburg virus pseudotyped entry inhibition, cell reporter. Potency, µM (titrated, usually from 37.8 µM), hits mostly inhibitors. AID 540276. 1.8% of 300,000 active; calls by dose curve; tested in HEK293 cells
# Pf growth 96h: P. falciparum growth inhibition at 96 hours; 6.9% of 320,000 active; AID 504834; P. falciparum luciferase reporter growth, 96 h; Potency, µM (top dose mostly 28.7 µM), usual class: inhibitors
#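 96 h incubation, 37 C, 5% CO2, of luciferase-reporter P. falciparum-infected RBCs (2% hematocrit, 0.05% parasitemia final) with test compounds; endpoint luminescence.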
# HCV inhibitor: inhibitors of hepatitis C virus infection; Huh7.5.1 HCVcc-Cre infection, luciferase reporter, 44 h; Potency, µM (titrated, usually from 41.8 µM), actives largely listed as inhibitors; 3.4% of 340,000 active; AID 651820
#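 After 44 h co-culture of compound, cells and HCVcc-Cre (~0.5 moi), substrate is added for 15 min at room temperature and luciferase measured over 15 sec. Cells were seeded at 1,000/well and pre-cultured 4 h.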
# Pf growth 48h: P. falciparum growth inhibition at 48 hours (one generation) | Potency, µM (doses to about 28.7 µM), hits mostly inhibitors | P. falciparum luciferase growth in erythrocytes, 48 h | 5.9% of 310,000 active | AID 504832
#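 Firefly luciferase activity from engineered P. falciparum reports growth; inhibitors lower the luminescent signal. Cultures contained 2% hematocrit erythrocytes at 0.1% final parasitemia.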
# HCMV antiviral: human cytomegalovirus inhibition; HFF cells, HCMV-luciferase reporter, 72 h; active compounds read low; activity change, negative = inhibition, % at 57.5 µM; 4.5% of 410,000 active; AID 1259415; in the data active = activity change below about -60%; inconclusive = no clear call, values can overlap the other calls; inactive = above about -39%
#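 Cell-based, HFFs, 1000 cells/well, 16 h 37C; cpds in DMSO + HCMV-luc, MOI 1 PFU/cell; 72 h 37C; OneGlo luminescence after 5 min RT; norm. to buffer vs Salinomycin 10uM.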
# Lassa entry inh: blocks Lassa virus binding to or entry into cells; Lassa virus pseudotype entry inhibition, cell reporter; Potency, µM (series often up to 37.9 µM), actives largely listed as inhibitors; 1.2% of 300,000 active; calls by dose curve; tested in HEK293 cells; also: nearly all actives have a fitted effect of over 50% in size
# Numbers stand for hits; n = inactive; u = inconclusive; x = not tested or not shown. Unless noted, calls follow the shape of the dose curve; as a rule, active = well fitted inhibition curve with a large enough effect; inconclusive = small, poorly fitted or top-dose-only effect, or another doubt; inactive = no such curve, though single readings can be large or run the other way.
SMILES,MARV entry inh,Pf growth 96h,HCV inhibitor,Pf growth 48h,HCMV antiviral,Lassa entry inh
Cc1ccc2c(c1)-c1c(c(C(=O)N3CCN(c4cc(C)ccc4C)CC3)nn1C)CS2,x,x,x,x,u,n
COc1ccc(Cl)cc1NC(=O)c1cc(-c2ccccc2O)n[nH]1,u,10µM,u,10µM,n,u
COc1cc(NC(=O)c2cc(OC)c(OC)c(OC)c2)c(OC)cc1NC(=O)CN1CCCCC1,u,n,2.51µM,u,n,n
COc1ccc(-c2coc3cc(O[C@@H]4O[C@H](CO)[C@@H](O)[C@H](O)[C@H]4O)c(OC)cc3c2=O)cc1,x,x,n,x,n,x
Cc1cc(/C=N/n2cnnc2)c(C)n1-c1ccc(OCc2ccccc2F)cc1,u,n,u,u,-92.9,u
O=C(CSc1nnc(COc2ccccc2)o1)Nc1cc(C(F)(F)F)ccc1Cl,n,x,x,x,n,n
Cc1ccc(-c2nnc(Nc3ccc4c(c3)OCO4)c3ccccc23)cc1S(=O)(=O)NCCO,n,u,n,3.29µM,-93.8,n
O=C(NCCSc1c(-c2ccc(Cl)cc2)[nH]c2ccccc12)c1ccc(S(=O)(=O)N2CCOCC2)cc1,n,x,x,x,n,u
COc1ccccc1CCC(=O)N(C)C1CCCN(Cc2ccccc2F)C1 (stereo not given),x,10µM,n,n,n,x
C(=N\Nc1nc2ccccc2[nH]1)/c1ccccc1,n,n,n,u,n,n
COC(=O)C1(C(=O)OC)c2ccccc2N(S(=O)(=O)c2ccc(C)cc2)C1CC(=O)c1ccccc1 (stereo not given),x,x,x,x,n,x
CCCCN(CCCC)CCCN1CC(=O)N2[C@@H](Cc3c([nH]c4ccccc34)C2(C)C)C1=O,u,u,n,9.3µM,n,n
COc1ccc(-c2nc(C)ncc2-c2ccc(Cl)cc2)c(O)c1,x,3.7µM,n,4.7µM,n,x
CCOc1ccc(-c2cc(C(=O)N/N=C(\C)c3cccnc3)c3ccccc3n2)c(OCC)c1,4µM,u,u,13µM,n,u
CCn1c(C)[n+](Cc2ccccc2)c2ccc(Cl)cc21,n,n,n,7.38µM,-67.3,x
CCCCn1c(SCC(=O)N(C)C2CCS(=O)(=O)C2)nc2cc(S(N)(=O)=O)ccc21 (stereo not given),x,n,n,n,-61,x
CCOc1cc(N2CCOCC2)c(OCC)cc1NC(=O)CN1C(=O)N(C)C2(CCCCC2)C1=O,x,n,n,n,n,x
COc1ccc(Nc2nc(-c3ccccc3)nc3ccccc23)cc1,u,u,u,u,u,n
COc1ccc(CNC(=O)C(c2ccncc2)N(C(=O)Cc2cccs2)c2ccc(C)cc2)cc1 (stereo not given),u,u,n,u,n,u
CC(=O)Oc1ccc2ccccc2c1C(NC(=O)C(C)C)c1cccc([N+](=O)[O-])c1 (stereo not given),u,x,u,1.9µM,n,u
Cc1[nH]c2ccccc2c1C1(O)C(=O)N(Cc2ccccc2)c2ccc(Br)cc21 (stereo not given),u,x,x,x,-102,u
O=C(NNc1ncccc1-n1cccc1)c1ccc(Cl)cc1,n,n,n,n,n,n
Cc1ccc(C)c(OCC(=O)NCCNC(=O)COc2cc(C)ccc2C)c1,n,n,u,u,n,n
O=C1CS/C(=N/N=C2CCCC2)N1,n,3.3µM,n,n,u,n
COc1ccc(OCCCC(=O)NC(C)c2ccccc2)cc1 (stereo not given),n,9.3µM,n,x,n,n
SMILES,MARV entry inh,Pf growth 96h,HCV inhibitor,Pf growth 48h,HCMV antiviral,Lassa entry inh
CCC1CCC(C(=O)NC(C(=O)Nc2ccc3c(c2)OCCO3)C(C)C)CC1 (stereo not given),u,9.28µM,n,x,n,n
Cc1ccc(-c2nnc(CSc3nc(C)nc4sc(C)c(C)c34)o2)cc1,n,u,n,n,x,n
COc1ccc(/C=N/Nc2ncnc3scc(-c4ccccc4)c23)cc1OC,u,10.4µM,u,x,n,n
O=C(Cc1ccc(NC2=NC3CS(=O)(=O)CC3S2)cc1)N1CCN(c2ccc(F)cc2)CC1 (stereo not given),x,12µM,n,n,n,x
COC(=O)[C@H](COC(C)(C)C)NC(=O)O[C@@H]1C(=O)c2cc(OC)ccc2O[C@H]1c1ccc(OC)c(Br)c1,n,x,x,x,x,x
CN1C(=O)c2ccccc2Sc2ccc(NC(=O)Cc3c(F)cccc3Cl)cc21,x,x,x,x,-82,u
CC(C)(CN1CCC(Cc2ccccc2)CC1)NS(=O)(=O)c1ccccc1,x,n,n,11.7µM,n,x
O=C(COC(=O)C1=COCCO1)NC1CCCCC1,n,n,n,n,n,n
CCOc1ccccc1C1C(C(=O)Nc2ccccc2)=C(C)Nc2nc(SCC(=O)c3ccc(C)cc3)nn21 (stereo not given),x,x,x,x,-72,n
COC(=O)c1ccc(NC(=S)NCCc2ccc(OC)cc2)cc1,u,n,u,u,n,n
CCCS(=O)(=O)NC(=O)C1(C)CCN(C(=O)c2ccccc2OC)C1 (stereo not given),x,x,x,x,n,x
CCOC(=O)C1=C(CS(=O)(=O)c2ccc(Br)cc2)NC(=O)NC1c1ccccc1 (stereo not given),n,x,x,x,n,n
CCCCN(C(C)=O)c1c(CC)nc2ccc(C(=O)NCc3cccs3)cn12,x,x,x,x,n,x
COC(=O)C[C@@H]1C=C[C@H](NS(=O)(=O)c2cccc(F)c2)[C@@H](CO)O1,x,x,x,x,n,x
Nc1ccc(-c2cc3ccccc3oc2=O)cc1,u,u,n,u,u,0.71µM
O=c1c(-c2ccco2)nc2ccccc2n1/C=C(/c1ccc(C(F)(F)F)cc1)n1c(=O)[nH]c2ccccc21,x,x,x,x,n,x
Cc1sc2cc(-c3cccc([N+](=O)[O-])c3)c(-c3cccc([N+](=O)[O-])c3)c[n+]2c1C,n,0.83µM,n,0.93µM,n,n
O=C(Nc1ccc(Cl)cc1)C(NS(=O)(=O)c1cccs1)c1ccccc1 (stereo not given),n,x,x,x,n,u
CC(C)(C)C1CCc2c(sc(NC(=O)C3c4ccccc4Oc4ccccc43)c2C(N)=O)C1 (stereo not given),u,x,x,x,n,n
O=C(Nc1cccc(C(F)(F)F)c1)N1CCN(C(=O)Nc2cccc(C(F)(F)F)c2)CC1,n,n,n,x,n,n
CCOc1ccc(NC(=O)CC2S/C(=N/N=C3CCCCCC3)NC2=O)cc1 (stereo not given),x,u,n,u,n,x
COc1ccc(CCNC(=O)c2sc3ccccc3c2Cl)cc1OC,n,n,u,n,n,n
Cc1cccc(C#Cc2ccccc2)n1,u,n,1.1µM,n,-65,u
C=CCN=C1NC(c2cccc(C(F)(F)F)c2)C(C(=O)OC)=C(C)N1CC (stereo not given),n,x,x,x,x,x
CCCCOC(=O)/C=C/c1ccc(OC(=O)OC)c(OC(=O)OC)c1,11µM,n,u,n,n,u
O=C(C[n+]1cc(-c2ccc(F)cc2)n2c1CCC2)N1c2ccccc2Sc2ccccc21,n,u,n,13µM,n,n

# Screening results as filed in PubChem BioAssay.
